# About 4,100 (2.2%) of roughly 190,000 compounds were called active.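 Rule for the calls: active = thallium flux slope and its plate-corrected score both differing from the plate sample mean at a set confidence after two filtering rounds, in either direction; inactive = the rest.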 The list comes from a sample in which actives are over-represented; it also holds similar structures and randomly drawn compounds.
# Target: Solute carrier family 12 member 5 (Homo sapiens) (UniProt Q9H2X9)
# Experiment: KCC2 cotransporter modulators, thallium flux, primary screen, cell-based, HEK293 KCC2, FluoZin-2 fluorescence, MLSMR (AID 1456);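 note: slope of fluorescence scaled to starting intensity during 10 to 20 s after thallium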
# Conditions: KCC2 cells, thallium flux FluoZin-2 fluorescence; at 10 µM
# Sequence of Solute carrier family 12 member 5 (Homo sapiens) (Q9H2X9 whole entry, looked up): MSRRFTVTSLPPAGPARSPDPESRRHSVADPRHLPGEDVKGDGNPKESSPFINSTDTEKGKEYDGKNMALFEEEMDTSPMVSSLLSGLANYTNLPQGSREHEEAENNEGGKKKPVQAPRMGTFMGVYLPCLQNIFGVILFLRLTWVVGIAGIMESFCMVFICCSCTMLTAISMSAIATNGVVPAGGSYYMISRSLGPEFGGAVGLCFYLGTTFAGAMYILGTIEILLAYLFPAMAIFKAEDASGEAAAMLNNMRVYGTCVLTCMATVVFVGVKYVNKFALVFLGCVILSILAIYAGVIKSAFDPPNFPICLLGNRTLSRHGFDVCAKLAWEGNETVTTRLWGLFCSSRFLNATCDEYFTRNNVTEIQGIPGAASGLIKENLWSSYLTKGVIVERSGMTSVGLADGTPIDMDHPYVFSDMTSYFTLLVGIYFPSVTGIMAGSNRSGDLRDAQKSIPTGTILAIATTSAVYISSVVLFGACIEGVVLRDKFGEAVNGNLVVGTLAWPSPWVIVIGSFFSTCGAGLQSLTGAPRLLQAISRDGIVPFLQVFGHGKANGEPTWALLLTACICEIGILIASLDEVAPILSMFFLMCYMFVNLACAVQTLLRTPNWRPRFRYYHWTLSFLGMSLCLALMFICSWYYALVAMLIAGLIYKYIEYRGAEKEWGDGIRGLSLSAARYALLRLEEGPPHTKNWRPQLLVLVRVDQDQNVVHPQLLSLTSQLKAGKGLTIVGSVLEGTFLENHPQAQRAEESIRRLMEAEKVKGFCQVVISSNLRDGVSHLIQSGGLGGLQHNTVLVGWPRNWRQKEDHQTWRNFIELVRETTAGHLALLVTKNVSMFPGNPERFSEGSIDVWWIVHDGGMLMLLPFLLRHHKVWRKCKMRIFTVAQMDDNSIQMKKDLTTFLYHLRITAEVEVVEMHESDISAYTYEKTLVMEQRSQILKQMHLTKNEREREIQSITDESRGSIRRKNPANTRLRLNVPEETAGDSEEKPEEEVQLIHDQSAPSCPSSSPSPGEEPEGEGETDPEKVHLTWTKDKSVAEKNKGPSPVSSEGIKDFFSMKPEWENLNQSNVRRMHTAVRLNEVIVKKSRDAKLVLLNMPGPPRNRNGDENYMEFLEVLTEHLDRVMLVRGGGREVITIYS
row,SMILES,B-score of Tl+ flux slope (higher = more flux/activation; lower = inhibition)
1,S=C(NCc1ccc2c(c1)OCO2)NCc1ccco1,-0.178 (inactive)
2,CC(=O)Cc1nsc(NC(=O)c2ccc(Cl)cc2Cl)n1,1.49 (inactive)
3,COc1cccc(NC(=O)C(Sc2nnnn2C)c2ccccc2)c1 (centres undefined),-0.113 (inactive)
4,CCc1nnc(NC(=O)c2sc3nc(C)cc(COC)c3c2N)s1,0.922 (inactive)
5,COc1ccc(N(Cc2ccccc2)S(=O)(=O)c2cccc(C(=O)O)c2)cc1,-1.07 (inactive)
6,Cc1cccc(NS(=O)(=O)c2ccc(C)c(C(N)=O)c2)c1,4.67 (active)
7,Cc1cccc(OCCC(=O)Nc2cc(S(=O)(=O)N3CCCCC3)ccc2N2CCOCC2)c1,0.115 (inactive)
8,CNC(=O)/C(=C\C=C\c1ccccc1)NC(=O)c1ccc([N+](=O)[O-])cc1,-6.01 (active)
9,COc1cccc(CNC(=O)CCN2C(=S)NC(C)(C)CC2C)c1 (centres undefined),-1.19 (inactive)
10,CC1(C)CCSC(/C=C/c2ccccc2)=N1,-1.21 (inactive)
11,CCOC(=O)C1CCN(C(=O)Nc2ccc(C)c(Cl)c2)CC1,0.0935 (inactive)
12,CC(=O)NCc1ccc(S(=O)(=O)NC2CCN(Cc3ccccc3)CC2)cc1,-1.54 (inactive)
13,COc1cc(C(F)(F)F)c(C(=O)N(C)c2ccc(Cl)cc2)cn1,0.047 (inactive)
14,COc1ccccc1-n1cnc2cc(NS(=O)(=O)c3ccccc3)ccc21,-3.88 (active)
15,Cc1cccc(-n2c(SCC(N)=O)nc3c(c2=O)C2(CCCCC2)Cc2ccccc2-3)c1,4.92 (active)
16,O=C(Cn1c(-c2ccc(Cl)cc2)noc1=O)N1CCN(c2ccccc2F)CC1,-4.49 (active)
17,CC(C)n1cnc2c(Nc3cccc(Cl)c3)nc(N(CCO)CCCO)nc21,-2.56 (active)
18,Cc1ccccc1-c1n[nH]c(=S)n1/N=C/c1ccc(-c2ccccc2Br)o1,5.28 (active)
19,COc1ccc([N+](=O)[O-])cc1NC(=O)CCc1ccccc1,-1.49 (inactive)
20,COc1ccc(S(=O)(=O)Nc2ccc(O)c(Sc3nc4ccccc4s3)c2)cc1,-1.09 (inactive)
21,COC(=O)c1sccc1NC(=O)COc1ccc(Cl)cc1,0.143 (inactive)
22,Cc1ccc(C)c(NC(=S)NNC(=S)Nc2ccc(C(C)C)cc2)c1,4.26 (active)
23,O=C(Nc1ccc2nccnc2c1)c1ccco1,0.0364 (inactive)
24,CCN1CCN(CC(=O)c2cc(OC)c(OC)c(OC)c2)CC1,0.89 (inactive)
25,COc1ccc(NC(=O)c2cn(-c3ccccc3)nc2SC)cc1,-1.58 (inactive)

row,SMILES,B-score of Tl+ flux slope (higher = more flux/activation; lower = inhibition)
1,C/C(CC(C)C)=N\Oc1nc(C)cc(C)n1,-1.12 (inactive)
2,Oc1oc(-c2ccccc2Br)nc1/C=N/c1ccccn1,1.39 (inactive)
3,S=C(NCCc1ccccc1)Nc1ccccc1,-0.293 (inactive)
4,Cc1c(NC(=O)c2cccnc2)c(=O)n(-c2ccccc2)n1C,0.0888 (inactive)
5,O=C(O)CCC(=O)Nc1nc2ccc([N+](=O)[O-])cc2s1,-0.905 (inactive)
6,Cc1ccccc1Nc1nnc(SCC(=O)c2cc3ccccc3o2)s1,-2.32 (inactive)
7,C[C@@H](C(=O)N1CCNCC1)n1cc(CCC(=O)O)nn1,1.43 (inactive)
8,CSc1sc(C(=O)NNC(=O)c2ccc(Cl)cc2)c2c1C=CCC2,12.5 (active)
9,O=C(NCc1ccccc1)c1ccc(S(=O)(=O)Nc2cccc(C(F)(F)F)c2)cc1,-1.11 (inactive)
10,CCCCCC(=O)Nc1ccc(C(=O)N/N=C/c2ccc([N+](=O)[O-])cc2)cc1,-0.55 (inactive)
11,Cc1nn(C)c(C(=O)NNC(=S)NC2CCCCC2)c1Cl,-0.0757 (inactive)
12,C=CCNC(=O)COC(=O)CNC(=O)c1cc(Cl)cc([N+](=O)[O-])c1,0.057 (inactive)
13,O=C(Nc1ccn(Cc2ccccc2)n1)c1cccc(F)c1,-4.17 (active)
14,COc1cccc(Nc2nc(N)c([N+](=O)[O-])c(NCc3ccco3)n2)c1,-0.0593 (inactive)
15,Cc1onc(-c2ccc(Cl)cc2)c1-c1ccnn1S(=O)(=O)c1ccc(Cl)cc1,0.0713 (inactive)
16,Cc1ccc2cc(/C=N/NC(=O)[C@@H]3CCCN3)c(Cl)nc2c1,0.721 (inactive)
17,CCN1CCN(C(=O)CCN2C(=O)c3ccccc3C2=O)CC1,0.322 (inactive)
18,CSC1=N/C(=C\c2ccc3c(c2)OCO3)C(=O)S1,-0.302 (inactive)
19,O=C(NC(=S)N1CCN(Cc2ccccc2)CC1)c1ccccc1,26.6 (active)
20,Cn1cc(CCC(=O)NCc2ccc3c(c2)OCO3)c2ccccc21,-1.1 (inactive)
21,CCc1nnc(NC(=O)c2cccc(S(=O)(=O)N(C)c3ccc(OC)cc3)c2)s1,-0.265 (inactive)
22,CC1CN(c2nc(Nc3ccccc3)nc(N)c2[N+](=O)[O-])CC(C)O1 (centres undefined),-0.457 (inactive)
23,Cc1ccc(Nc2nnc(SCC(=O)c3cc4ccccc4o3)s2)cc1C,-8.65 (active)
24,COC(=O)C1=C(C)N=C2SC(C)C(=O)N2C1/C=C/c1ccccc1 (centres undefined),0.122 (inactive)
25,O=C(CC1SC(=Nc2ccccc2F)N(CCN2CCOCC2)C1=O)Nc1ccc(F)cc1F (centres undefined),0.206 (inactive)

row,SMILES,B-score of Tl+ flux slope (higher = more flux/activation; lower = inhibition)
1,COc1ccc(Cl)cc1S(=O)(=O)N1CCC(O)(c2ccc(Cl)cc2)CC1,-0.0293 (inactive)
2,O=C(C[n+]1cc(-c2ccc(Cl)c(Cl)c2)n2c1CCC2)c1cccs1,0.636 (inactive)
3,Cn1cnc([N+](=O)[O-])c1Sc1n[nH]c(N)n1,0.197 (inactive)
4,CC(=O)Nc1ccc(/C=C/C(=O)c2ccccc2)cc1,-1.42 (inactive)
5,Cc1csc(NC(=S)Nc2cccc(Cl)c2)n1,63.6 (active)
6,CC(=O)/C(=N\Nc1ccc(Cl)cc1Cl)Sc1cccc2cccnc12,20.6 (active)
7,O=C(CN1CCN(Cc2ccccc2)CC1)NC(c1ccccc1)c1ccccc1,-2.1 (inactive)
8,Cc1ccc(-c2nc(SCC(=O)Nc3ccccc3OC(F)F)c3c(C)c(C(=O)O)sc3n2)cc1,-0.62 (inactive)
9,Brc1ccc(-c2n(-c3ccccn3)c3ccccc3[n+]2-c2ccccn2)cc1,1.55 (inactive)
10,COc1cc(C=O)ccc1Oc1nnnn1-c1ccccc1,-0.736 (inactive)
11,Cc1ccc(N=Cc2c(O)n(-c3nccs3)c(=O)c3ccccc23)c(C)c1,-6.91 (active)
12,O=C(CSc1nnnn1-c1ccc(O)cc1)N1N=C(c2ccc3ccccc3c2)CC1c1ccccc1 (centres undefined),0.186 (inactive)
13,Cc1ccc(-n2c(O)c(C=Nc3ccc(S(=O)(=O)Nc4ncccn4)cc3)c3ccccc3c2=O)cc1C,-0.0402 (inactive)
14,CC(=O)Nc1nc2ccccc2n1Cc1ccc(C)cc1,0.76 (inactive)
15,N#Cc1ccc(C(=O)Nc2nc(-c3cccs3)c(C(=O)C(F)(F)F)s2)cc1,-2.57 (active)
16,COc1ccc2nc(NC(=O)NC3CCCCC3)sc2c1,-1.35 (inactive)
17,CCNC(=S)Nc1ccc(OC(F)(F)F)cc1,-0.759 (inactive)
18,CCc1ccccc1NC(=O)CSc1nnc(CCNC(=O)OC(C)(C)C)o1,-1.55 (inactive)
19,Cn1cccc1C(C#N)c1ccccc1C#N (centres undefined),1.43 (inactive)
20,CCN1CCN(c2nc(Nc3cccc(F)c3)nc(N)c2[N+](=O)[O-])CC1,-0.953 (inactive)
21,O=[N+]([O-])c1cc([N+](=O)[O-])c2cccnc2c1O,-1.12 (inactive)
22,O=C(CS(=O)(=O)c1ccc(C(F)(F)F)cn1)NNC(=O)c1ccccc1,-0.101 (inactive)
23,CS(=O)(=O)c1sc(C(=O)NC(=S)Nc2ccc(OC(F)(F)F)cc2)c2c1C=CCC2,6.79 (active)
24,Cc1ccc(Cn2c(NC(=O)c3ccco3)nc3ccccc32)cc1,1.11 (inactive)
25,N#Cc1c2c(c(-c3ccccc3)[nH]c1=O)CCCC2,-0.0377 (inactive)

row,SMILES,B-score of Tl+ flux slope (higher = more flux/activation; lower = inhibition)
1,N#Cc1ccccc1Sc1ccccc1C(=O)OCC(=O)NC1CCCCC1,-0.81 (inactive)
2,CN=C1C=C/C(=N/N=c2\ccn(O)cc2C)C=C1C,0.0998 (inactive)
3,COc1cccc(CC(=O)Nc2ccc(-c3csc(C)n3)cc2)c1,-1.35 (inactive)
4,O=C(COc1ccccc1)NCc1ccc2c(c1)OCO2,-0.24 (inactive)
5,N=c1c2c3c(sc2ncn1N)CCCC3,1.3 (inactive)
6,C=CCn1c(-c2ccc3[nH]c(C)c(C)c3c2)n[nH]c1=S,-0.00959 (inactive)
7,C=CCN(C(=O)Nc1ccc2c(c1)nc(C)n2C)c1ccccc1,-0.205 (inactive)
8,S=C(NCCc1ccccc1)N1CCn2cccc2C1c1ccncc1 (centres undefined),-2.41 (inactive)
9,Cc1ccc(C(=O)N/C(=C\c2ccco2)C(=O)NC2CCS(=O)(=O)C2)cc1 (centres undefined),-1.21 (inactive)
10,COC(=O)Cn1c(O)c(N=NC(=O)OC)c2ccccc21,1.85 (inactive)
11,O=C1CCCC(O)=C1N=Nc1ccc(S(=O)(=O)N2CCOCC2)cc1,-0.62 (inactive)
12,NS(=O)(=O)c1ccc(NS(=O)(=O)/C=C/c2ccccc2)cc1,0.851 (inactive)
13,O=C(Nc1ccc(Br)cn1)c1ccc([N+](=O)[O-])o1,0.106 (inactive)
14,Cc1ccc(-c2cc(C(=O)N3CCc4ccccc4C3)no2)cc1,0.312 (inactive)
15,Cc1nc(C(=O)N2CCCC(C(=O)c3ccc(Cl)cc3)C2)cs1 (centres undefined),-0.00258 (inactive)
16,CCOC(=O)c1cc(C#N)c(N2CCCCC2)nc1-c1ccccc1,0.496 (inactive)
17,COc1ccc(NC(=O)COC(=O)c2ccc(NS(=O)(=O)/C=C/c3ccccc3)cc2)cc1,4.56 (active)
18,O=C(NC(=S)N1CCc2ccccc21)c1ccco1,23.3 (active)
19,CSCCC(Nc1nc2ccccc2s1)C(=O)O (centres undefined),0.0417 (inactive)
20,COc1ccc(NC(=O)C(C)SCc2ccccc2)cc1 (centres undefined),-0.536 (inactive)
21,O=C(c1cc(-c2cccc(O)c2)on1)N1CCc2ccccc2C1,-2.87 (inactive)
22,NC(=S)N/N=C/c1coc2cc(Cl)ccc2c1=O,1.23 (inactive)
23,FC(F)(F)Oc1ccc(NC(=S)NCc2ccccc2)cc1,0.0182 (inactive)
24,CC(=O)NNc1cc(=O)c2c(=O)n(C)c(=O)n(C)c2[nH]1,6.19 (active)
